Source: PubChem
Rows were chosen to be rich in hits. Some 32% of all compounds tested hit in one or more screens of this group.
PostGolgi ctrl: yeast control strain growth, post-Golgi counter-screen; actives 5% (n = 98,000); efflux-deficient yeast background strain, growth absorbance A615, 16 h; inhibition, % at 10 µM
CYP2C9 inhib: inhibitors of human CYP2C9 | inhibition, % at 5 µM | CYP2C9 Supersomes, luciferin-H conversion, luminescence | actives 20% (n = 96,000);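 active = blocking of liver enzyme CYP2C9 beyond about 50% at 5 µM, limit read from the data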
Target sequence (P11712 whole entry, looked up): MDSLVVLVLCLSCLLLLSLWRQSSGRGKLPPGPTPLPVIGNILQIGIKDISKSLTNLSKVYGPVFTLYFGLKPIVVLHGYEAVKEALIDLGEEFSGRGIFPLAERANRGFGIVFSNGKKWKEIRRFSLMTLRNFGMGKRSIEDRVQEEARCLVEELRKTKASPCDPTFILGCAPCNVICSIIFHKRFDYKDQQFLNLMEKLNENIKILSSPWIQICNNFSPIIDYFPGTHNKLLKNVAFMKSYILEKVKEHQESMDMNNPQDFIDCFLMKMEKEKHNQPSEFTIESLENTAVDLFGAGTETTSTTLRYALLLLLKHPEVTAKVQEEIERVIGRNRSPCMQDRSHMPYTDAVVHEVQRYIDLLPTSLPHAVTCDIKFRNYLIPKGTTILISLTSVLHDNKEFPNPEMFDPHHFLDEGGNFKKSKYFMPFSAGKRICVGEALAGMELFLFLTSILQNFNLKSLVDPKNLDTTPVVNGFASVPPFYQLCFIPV
CYP2C19 act: activators of human cytochrome P450 2C19 | P33261 | recombinant CYP2C19, luciferin-H EGE luminescence; hits give high values; 0 = fully inhibited enzyme, 1 = untreated enzyme | activation factor at 5 µM | 96,000 tested, under 10 active;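 active = activation factor of at least 2 at 5 µM in the primary screen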;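 also: 0 = wells with 2.5 mM tranylcypromine and 1 = vehicle-only wells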
CYP2C19 inh: inhibitors of human CYP2C19. P33261. CYP2C19 Supersomes, luciferin-H EGE luminescence, 30 min. inhibition, % at 5 µM. actives 21% (n = 96,000). AID 778;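 active = CYP2C19 inhibition above a set limit at 5 µM in the primary screen, cut at about 50% in these data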;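 also: plate controls were negative control wells for no effect and 2.5 mM tranylcypromine positive control for full effect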
PostGolgi yeast: growth inhibition of a yeast mutant, post-Golgi transport screen; actives 0.9% (n = 98,000); post-Golgi transport phenotypic cell assay; inhibition, % at 10 µM;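 also: yeast cells grown in 1536-well plates; yeast grown about 18 h at 30C before absorbance read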
CYP2C9 act: CYP2C9 (human) activation. P11712. recombinant CYP2C9, luciferin-H conversion, luminescence; hits give high values; factor 1 = untreated enzyme, 0 = blocked. activation factor at 5 µM. actives 1.4% (n = 96,000);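 active = activation factor of 2 or more for CYP2C9 at a 5 µM dose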;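 also: 0 = sulfaphenazole-blocked wells and 1 = vehicle-only wells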
* hit, by the source's call; nt = not tested or not shown. Rule as the data show it, unless noted: active = inhibition above about 30%; inactive = the rest.

SMILES | PostGolgi ctrl | CYP2C9 inhib | CYP2C19 act | CYP2C19 inh | PostGolgi yeast | CYP2C9 act
COC(=O)c1ccc(N2C(=O)CC(N(C)CCc3ccc(OC)c(OC)c3)C2=O)cc1 (stereo not given) | 4.0 | 54.5* | 0.4 | 61.5* | 18.9 | 0.5
Cc1cc(/C=C(/C#N)c2cccc(F)c2)c(C)n1-c1cccnc1 | 37.3* | 98.9* | 0.1 | 89.2* | -2.5 | 0
COC(=O)c1cc(Cl)c(NS(=O)(=O)c2ccccc2)cc1OC | 1.8 | 91.5* | 0.1 | 92.3* | -0.8 | 0.1
O=S(=O)(NCc1cccnc1)c1ccccc1 | 9.3 | -5.4 | 0.8 | 16.2 | -1.4 | 1.1
O=c1cc(-c2ccccc2)nc2nc(COc3ccccc3)[nH]n12 | 0.0 | 28.3 | 1 | 4.6 | -2.6 | 0.7
N#Cc1nc(-c2ccc(OCc3ccccc3)cc2)oc1NCc1cccnc1 | 12.2 | 22.4 | 0.9 | 10.0 | 0.0 | 0.8
COc1ccc(N2C(=O)CSC23C(=O)Nc2ccccc23)cc1OC (stereo not given) | 8.0 | 20.7 | 0.8 | 24.6 | 3.3 | 0.8
CN(c1cccc(NC(=O)CCSc2ccccc2)c1)S(C)(=O)=O | 3.0 | 68.1* | 0.2 | 78.2* | 3.5 | 0.3
Cc1ccc(CCNC(=O)C2CCC(=O)N2C2CCCC2)cc1 (stereo not given) | -6.5 | 9.4 | 0.8 | 16.2 | -7.5 | 0.9
COc1ccc(N(CC(=O)N2c3ccccc3CC2C)S(=O)(=O)c2c(C)nn(C)c2C)cc1 (stereo not given) | 8.9 | 77.3* | 0.2 | 79.8* | -2.7 | 0.2
COC(=O)c1nnn(-c2nonc2N)c1CN1CCc2ccccc21 | 13.0 | 71.5* | 0 | 96.2* | -7.0 | 0.3
COc1ccc(C(CC(=O)O)NC(=O)COc2ccccc2)cc1OC (stereo not given) | -3.3 | -15.2 | 1.2 | -17.2 | -1.4 | 1.2
CCc1ccc(N(C)S(=O)(=O)c2ccc3[nH]cc(C(=O)NCCN4CCOCC4)c(=O)c3c2)cc1 | 6.0 | 60.4* | 0.8 | 23.9 | -2.0 | 0.4
O=C(O)c1ccc(Cl)c2c1C1C=CCC1C(c1ccccn1)N2 (stereo not given) | -10.0 | 21.7 | 1 | 0.2 | -5.4 | 0.8
N/C(Cc1ccc(Cl)cc1)=N\OC(=O)c1ccc2ccccc2c1 | 81.0* | 17.2 | 1.1 | -14.8 | 21.1 | 0.8
COC(=O)N(C)CCCC1(C)C(=O)N(C)c2ccc(O)cc21 (stereo not given) | -0.8 | 38.1 | 0.8 | 19.7 | -1.6 | 0.6
Cc1ccc(-c2c(C)n([O-])c3c([n+]2=O)CCCC3)o1 | 7.2 | 14.1 | 0.8 | 19.1 | 6.9 | 0.9
Cc1cc(-c2ccccc2)[nH]c(=O)c1S(=O)(=O)c1ccc(Cl)cc1 | -1.5 | 6.0 | 1.1 | -7.8 | 1.1 | 0.9
COc1ccc(CC(NC(C)=O)C(=O)N2CCN(C(=O)Nc3ccc(Cl)cc3)CC2)cc1OC (stereo not given) | 8.3 | 30.1 | 0.8 | 15.7 | 1.3 | 0.7
Cc1ccc(NC(=O)CSc2nnc(-c3ccccc3C)o2)cc1C | -1.0 | 10.2 | 1 | -2.4 | 2.2 | 0.9
Cc1ccccc1CSCCNS(C)(=O)=O | -1.4 | 6.2 | 0.8 | 23.7 | -4.8 | 0.9
Cc1nc(NC(=O)c2ccccc2)sc1-c1csc(NCc2ccco2)n1 | 22.6 | 29.9 | 0.1 | 89.3* | 7.5 | 0.7
CC(C(=O)NC1CCCCCC1)N(c1ccccc1)S(C)(=O)=O (stereo not given) | -0.1 | -4.7 | 0.9 | 5.4 | 4.3 | 1
CCn1c(SCC(=O)Nc2sc3c(c2C#N)CCC(C(C)(C)C)C3)nnc1-c1ccco1 (stereo not given) | 7.3 | 33.4 | 0.8 | 18.3 | 1.0 | 0.7
CCOC(=O)C(=O)Nc1ccccc1C(=O)Nc1ccc(OC)cc1 | 7.4 | 52.1* | 0.6 | 37.2 | -2.8 | 0.5
SMILES | PostGolgi ctrl | CYP2C9 inhib | CYP2C19 act | CYP2C19 inh | PostGolgi yeast | CYP2C9 act
CCCN1CCN(C(=O)c2cccc3c2C(=O)N(CCOC)C3)CC1 | -9.1 | -16.1 | 1.1 | -12.3 | -1.4 | 1.2
O=C(/C=C/c1ccc(-c2ccccc2[N+](=O)[O-])o1)c1ccc(Br)cc1 | 10.9 | 12.8 | 0.8 | 21.3 | -3.6 | 0.9
CC1CCCC(C)N1CCNC(=O)C1CCN(S(=O)(=O)N2CCCCC2)CC1 (stereo not given) | 18.3 | -6.1 | 0.9 | 6.2 | 0.6 | 1.1
CCn1cc(C(=O)O)c(=O)c2cnc(N3CCN(C(=O)Nc4cccc5ccccc45)CC3)nc21 | nt | 0.3 | 1 | 4.0 | nt | 1
Cc1ccc(S(=O)(=O)c2cccc(S(=O)(=O)N3CCOCC3)c2)cc1S(=O)(=O)N1CCOCC1 | 1.8 | -41.7 | 0.9 | 14.6 | 3.8 | 1.4
O=C(CCCn1c(=S)[nH]c2cc3c(cc2c1=O)OCO3)N1CCN(c2ccccc2F)CC1 | 1.9 | 30.0 | 1 | 4.8 | -1.4 | 0.7
N#Cc1c(N)c(C#N)c(-c2ccc(O)cc2)c2c1CCCC2 | 33.9* | -36.0 | 0.6 | 36.8 | 7.4 | 1.4
COCCNc1oc(COc2cccc(C)c2)nc1C#N | -5.3 | 10.1 | 0.4 | 56.8* | 13.6 | 0.9
Cc1ccccc1CN1CCN(CC2CC3C=CC2C3)CC1 (stereo not given) | 6.5 | 13.2 | 0.4 | 61.0* | -4.9 | 0.9
O=C(CSc1nnc(-c2ccccc2)n1C1CCCCC1)Nc1ccc(S(=O)(=O)Nc2ccccn2)cc1 | -1.3 | 10.3 | 0.6 | 35.3 | -21.5 | 0.9
NC(=S)Nc1cccc2cccnc12 | 34.7* | -7.1 | 0.8 | 16.6 | 11.0 | 1.1
CC1=C(C(=O)OCC2CCCO2)C(c2ccncc2)C2=C(CC(C)(C)CC2=O)N1 (stereo not given) | 1.1 | 22.4 | 0.4 | 57.4* | 18.4 | 0.8
CC(c1ccccc1)C1CC(=O)N(Cc2ccco2)C1=O (stereo not given) | 2.9 | 34.2 | 0.1 | 90.7* | 7.8 | 0.7
COc1cccc(NC(=O)CC2(CC(=O)O)CCCC2)c1 | 3.7 | 25.4 | 0.8 | 22.1 | -2.4 | 0.7
COc1ccc(NC(=O)c2ccccc2NS(C)(=O)=O)cc1OC | -4.0 | 57.0* | 1 | 1.4 | -8.2 | 0.4
CCOC(=O)c1cnc(-n2nc(C)cc2C)nc1Nc1ccc(OC)cc1 | 20.6 | 0.4 | 1 | 0.0 | 5.2 | 1
COc1ccc(CCN(C(=O)C(F)(F)F)C(C(=O)NC2CCCC2)c2cccs2)cc1 (stereo not given) | 6.8 | 77.1* | 0.4 | 62.9* | -3.3 | 0.2
NC(=O)CS(=O)(=O)c1nc2ccccc2n1Cc1ccccc1F | 3.8 | -7.1 | 0.6 | 38.8 | 0.6 | 1.1
Cc1ccc(S(=O)(=O)Nn2c(C)nnc2-n2nc(C)cc2C)cc1 | -1.8 | 14.0 | 1 | 2.5 | -2.3 | 0.9
CS(=O)(=O)Nc1ccccc1C(=O)Nc1cccc(Cl)c1 | -1.0 | 67.6* | 0.5 | 48.1 | -16.0 | 0.3
Oc1ccc(Br)cc1/C=N/n1cnc2ccccc21 | 32.4* | 70.9* | 0.9 | 6.1 | 3.0 | 0.3
Cc1ccc(Cn2nnnc2CN2CCC(c3nc4ccc(Cl)cc4[nH]3)CC2)cc1 | 74.2* | 90.5* | 0.1 | 88.9* | 4.6 | 0.1
